# Bioassay records: PubChem, National Center for Advancing Translational Sciences (NCATS)
# TGFb inhibitor – inhibitors of TGF-b signaling | HepG2 CAGA-GFP TGF-b/SMAD3 reporter, GFP fluorescence, 18 h; TGF-beta stimulated, 500 pg/mL final | AID 588855 | 410,000 tested, 1.2% active | Potency, µM (doses to about 46.1 µM), actives largely listed as inhibitors; note: nearly all actives have a fitted effect of over 65% in size
#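 HEPG2 CAGA-GFP reporter cells (1000/well, DMEM with 1% FBS) received compounds, then recombinant TGF-beta at 500 pg/mL final for 18 hours at 37 degrees C. Per-cell GFP summed per well was normalised to unstimulated and stimulated DMSO controls before curve fitting.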
# DT40 TDP1 CPT – growth inhibition of DT40 Tdp1-/-;hTDP1 cells with camptothecin (screen for TDP1 inhibitors). chicken DT40 Tdp1-/-;hTDP1 cells + 20 nM CPT, ATP luminescence, 48 h. Potency, µM (series often up to 46.2 µM), most hits filed as inhibitors. 420,000 tested, 12% active; note: nearly all actives have a fitted effect of over 55% in size
#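 Chicken DT40 Tdp1-/- cells complemented with human TDP1, 400 cells/well, exposed to compounds plus 20 nM camptothecin for at least 48 h at 37 C; viability read as ATP content by CellTiter-Glo luminescence.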
# HepG2 viability – counter-screen for TGF-b inhibitors: cytotoxicity in HepG2 cells; 410,000 tested, 0.76% active; Potency, µM (doses to about 46.1 µM), most hits filed as cytotoxic; AID 588856; HepG2 CAGA-GFP viability, ATP luminescence, 18 h
#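 CellTiter-Glo luminescence gave cytotoxicity after 18 hours at 37 degrees C. The cells were HepG2 CAGA-GFP in 1% FBS DMEM, stimulated with 500 pg/mL TGF-beta after compound addition. %Activity was normalised to no-cell wells (complete cell-killing) and DMSO (no toxicity), and curves were fitted and classified.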
# TDP1 cell noCPT – qHTS for Inhibitors of human tyrosyl-DNA phosphodiesterase 1 (TDP1): qHTS in cells in absence of CPT | DT40 Tdp1-/- hTDP1 cells, no CPT, ATP luminescence, 48 h | Potency, µM (doses to about 46.2 µM), hits mostly inhibitors | 420,000 tested, 15% active | AID 686978, 2013; note: nearly all actives have a fitted effect of over 55% in size
#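 Growth of hTDP1-complemented DT40 Tdp1-knockout cells is measured by ATP luminescence after at least 48 hr compound exposure at 37 °C, with DMSO substituting for the 20 nM CPT used in the parallel screen.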
# ASM inhibitor – human S-ASM enzyme inhibition; AID 504937; Potency, µM (series often up to 57.5 µM), hits mostly inhibitors; P17405; placental ASM, HMU-PC fluorogenic substrate, 60 min; 340,000 tested, 0.006% active
# Target sequence (P17405 47-631 limits assumed): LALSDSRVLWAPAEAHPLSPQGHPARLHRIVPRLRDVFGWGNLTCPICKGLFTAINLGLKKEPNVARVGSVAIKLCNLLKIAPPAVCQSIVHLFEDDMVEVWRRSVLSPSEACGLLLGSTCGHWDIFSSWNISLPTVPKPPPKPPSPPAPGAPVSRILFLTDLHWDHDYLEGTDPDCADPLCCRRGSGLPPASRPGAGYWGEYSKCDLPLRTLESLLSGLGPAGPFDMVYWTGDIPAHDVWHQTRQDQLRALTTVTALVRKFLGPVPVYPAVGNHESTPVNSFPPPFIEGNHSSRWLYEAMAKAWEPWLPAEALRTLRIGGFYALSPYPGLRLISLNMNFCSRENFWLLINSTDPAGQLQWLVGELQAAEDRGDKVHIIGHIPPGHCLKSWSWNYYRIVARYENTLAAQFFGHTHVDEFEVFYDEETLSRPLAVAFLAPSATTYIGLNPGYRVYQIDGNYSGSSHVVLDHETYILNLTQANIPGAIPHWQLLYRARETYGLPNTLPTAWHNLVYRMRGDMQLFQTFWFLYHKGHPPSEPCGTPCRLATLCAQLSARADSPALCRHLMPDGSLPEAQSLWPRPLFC
#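 Steps: dispense placental human ASM, pin compound, wait 10 min at room temperature, add HMU-PC0 substrate at 9 uM final, incubate 60 min at 37 °C, add stop solution raising pH to 10, read fluorescence.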
# IL1B secr inh – inhibitors of inflammasome signaling (IL-1 beta secretion); 360,000 tested, 4.7% active; THP-1 LPS/ATP IL-1B secretion, AlphaLISA, 16 h; active compounds read low; activity change, % at 57.5 µM; AID 743279; in the data active = activity change below about -50%; inconclusive = mostly about -30% to -49%
#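 Secreted IL-1B measured by AlphaLISA bead assay after 16 h compound exposure of THP-1 cells; compounds (final up to 57.5 uM) added 1 h before LPS (250 ng/mL) and ATP (1.25 mM) stimulation; lower signal means less secretion.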
# Numbers stand for hits; . = inactive; ? = inconclusive; / = no result given. Only some compounds are listed: those with a hit (about 19% of all), similar ones and a draw of the others. Unless noted, calls come from the whole dose curve; as a rule, active = well fitted curve in the direction sought with a large enough effect; inconclusive = small, poorly fitted or top-dose-only effect, or another doubt; inactive = no such curve, though single readings can be large; an effect the other way counts as inactive or inconclusive.
SMILES,TGFb inhibitor,DT40 TDP1 CPT,HepG2 viability,TDP1 cell noCPT,ASM inhibitor,IL1B secr inh
CCOC(=O)c1sc(-c2ccc(C(F)(F)F)cc2)nc1O,.,?,.,?,.,.
Cc1ccnc(OC(C(=O)O)C(OCc2ccccc2)(c2ccccc2)c2ccc(C(F)(F)F)cc2)n1 (configuration not stated),?,21µM,.,?,.,.
COc1cccc(-n2cc(C(=O)NC(C)C)c3ccccc3c2=O)c1,.,.,.,.,.,.
Cn1cccc1C(=O)NCC(c1ccco1)N1CCCCC1 (configuration not stated),.,.,.,.,.,.
CCOc1ccccc1NC(=O)C(NCC1CCCCC1)c1ccccc1 (configuration not stated),?,?,.,.,.,.
Cc1cnc2ccccc2c1C,.,.,.,.,/,/
O=C1[C@@H](Oc2ccccc2)[C@@H](c2ccncc2)N1c1ccccc1,?,?,.,18µM,.,.
Cn1c(=O)c2c(-c3ccccc3)n(-n3cnnc3)cc2n(C)c1=O,?,26µM,.,?,.,.
CCOC(=O)c1ccccc1NC(=O)CSc1ncc(CO)n1Cc1ccc(C)cc1,.,14.6µM,.,.,/,/
CN(C)c1ccc(/C=N\Nc2ccccn2)cc1,.,20.6µM,.,23.1µM,.,.
CSc1ccc(NC(=O)N2CCC(C(=O)c3ccc(F)cc3)CC2)cc1,.,?,.,?,.,-68.7
CCCNC(=O)c1cc(-c2ccc(OC)cc2)n(CCCOC)c1C,.,.,.,?,.,.
OCC(Cc1ccccc1)NCc1ccccc1C(F)(F)F (configuration not stated),.,.,.,.,.,.
CO/N=C/C(=N\Nc1ccc(C)cc1)C(=O)c1ccc(OC)cc1,.,4.1µM,.,3.3µM,.,.
COc1ccccc1NC(=O)/C(=N/OCc1ccc(C#N)cc1)C(C)=O,.,.,.,.,.,.
CCC(OC(=O)C1=Cc2ccccc2OC1)C(=O)NCc1ccco1 (configuration not stated),.,.,.,26µM,.,.
COc1ccc(C(=O)N2CCCC(c3nc(SCc4ccccn4)ncc3C)C2)cc1F (configuration not stated),/,9.2µM,/,7.31µM,/,/
O=c1[nH]n(-c2ccccc2)c(=O)cc1Cl,.,.,.,.,.,.
O=C1c2ccccc2C(=O)N1S(=O)(=O)c1ccccc1,.,.,.,.,.,.
O=C1[C@@H]2Cc3c([nH]c4ccccc34)C(c3cccc(Br)c3)N2C(=O)CN1C1CCN(Cc2ccccc2)CC1 (some centres not stated),15.8µM,?,.,20.6µM,.,-64.1
CC[C@H](C)[C@H](NC(=O)OCC1c2ccccc2-c2ccccc21)C(=O)O,/,.,/,.,/,/
O=C(N1CCOCC1)N1CCC(c2nc(-c3ccc(S(=O)(=O)N4CCOCC4)cc3)no2)CC1,.,?,.,?,.,.
O=C(NNC(=O)c1cc2cc(OC(F)(F)F)ccc2[nH]1)c1ccc(Cl)cc1,.,.,.,?,.,.
COc1cc(-c2nc(CN3CCN(C(=O)c4ccco4)CC3)c(C)o2)ccc1F,.,.,.,.,.,.
CC(=O)Nc1cc(-c2ccc(C(=O)N3CCOCC3)cc2)cn2c(-c3ccc(C(C)=O)cc3)cnc12,.,26µM,.,12µM,/,.
SMILES,TGFb inhibitor,DT40 TDP1 CPT,HepG2 viability,TDP1 cell noCPT,ASM inhibitor,IL1B secr inh
CCc1nc2ccc(C(=O)Nc3ccc4c(c3)OCC(=O)N4)cn2c1N(CC)Cc1cccc(Br)c1,?,18µM,.,.,/,.
N#Cc1ccsc1NC(=O)c1cccc([N+](=O)[O-])c1,.,.,.,?,.,.
O=C(Nc1ccc(OC(F)F)cc1)c1nc(SCc2ccccc2F)ncc1Cl,.,?,.,13µM,/,/
Cc1ccc(C)c(NC(=O)c2cnc(N3CCCC3)nc2C)c1,.,.,.,?,/,/
COc1ccc(NC(=O)C2CCCN2C(=O)NCc2ccccc2)cc1 (configuration not stated),.,?,.,?,.,.
Cc1cccc(N2CCN(S(=O)(=O)c3cn(C)c(C)n3)CC2)c1C,.,.,.,.,/,/
CN(/N=C/c1ccc(O)cc1O)c1ncc(C(F)(F)F)cc1Cl,?,?,13µM,?,.,.
CN(CC(=O)NC(=O)NCc1ccccc1)Cc1ccc(Cl)cc1,.,.,.,.,.,?
Cc1cccc(/C=N\NC(=O)c2ccc(Cl)cc2)c1O,.,4.6µM,.,?,.,.
CCCn1c(CCC(=O)Nc2ccc(C)c(Cl)c2)nc2cccnc21,.,?,.,?,/,/
COc1ccc(S(=O)(=O)N2CCC(C(=O)NCC3CCCCC3)CC2)cc1,.,.,.,?,.,.
CCN1CCc2c(OCC(=O)N3CCCc4ccccc43)cccc2C1=O,.,.,.,.,.,.
Oc1ccc2c(c1)C1CCCC1(N1CCOCC1)O2 (configuration not stated),.,23.1µM,.,?,.,.
CCOC(=O)c1ccccc1OC(=O)CS(=O)c1ccccc1[N+](=O)[O-] (configuration not stated),.,?,.,?,.,.
Cn1c(Oc2ccc(F)cc2)nc2c1c(=O)n(Cc1ccccc1Cl)c(=O)n2C,.,23µM,.,12µM,/,/
O=C(C1CCCCN1S(=O)(=O)c1ccccc1)N1CCN(C(c2ccccc2)c2ccccc2)CC1 (configuration not stated),.,23µM,.,21µM,.,.
COc1ccc(-c2nnc(-c3cc(OC)c(OC)c(OC)c3)o2)cc1OC,.,15µM,.,15µM,.,/
Oc1ccc(-c2csc(-c3cccnc3)n2)cc1O,.,18µM,.,23µM,.,-78
CC12CCC(/C(=N/O)C1=O)C2(C)C (configuration not stated),.,/,.,/,/,/
Clc1ccc(-c2cnnc(-c3ccccn3)n2)cc1,.,?,.,?,.,.
CN1C2CCC1/C(=C\c1ccc(F)cc1)C(=O)/C2=C/c1ccc(F)cc1,.,21µM,.,16µM,.,-87
CCCc1oc2ccc(NS(=O)(=O)c3ccc(OCC)cc3)cc2c1C(=O)OCC,?,6.5µM,.,5.8µM,/,/
